# Experimental data published in paper PMC7862700, “An all-to-all approach to the identification of sequence-specific readers for epigenetic DNA modifications on cytosine”.
# Columns and labels:
# Assay in all cases: DAPPL (digital affinity profiling via proximity ligation, sequencing); 10 mM Tris-HCl pH 7.5, 50 mM NaCl, 1 mM DTT, 4% glycerol, room temperature, 30 min; GST-TFs on glutathione beads, 16-mer random dsDNA library, 0.1% formaldehyde crosslink after washing; high values mean tight binding
# FEV = biological target: T1, FEV (Homo sapiens, UniProt Q99581 1-238); conditions: protein: recombinant; tags: N-terminal GST; dsDNA, one strand shown
# T1 sequence: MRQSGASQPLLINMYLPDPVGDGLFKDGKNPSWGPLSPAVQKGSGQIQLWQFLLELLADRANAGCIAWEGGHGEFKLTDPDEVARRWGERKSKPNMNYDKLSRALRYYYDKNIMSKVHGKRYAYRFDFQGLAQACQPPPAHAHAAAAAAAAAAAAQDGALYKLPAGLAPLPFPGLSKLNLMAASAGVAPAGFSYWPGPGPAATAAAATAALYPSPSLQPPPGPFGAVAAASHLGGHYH
# Summary of the method: (§1)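 Pools of DNA-barcoded human transcription factors, expressed in yeast as GST fusions on glutathione beads and combined with a tag-only sample, were incubated with 200 nmole of a 16-mer random double-stranded DNA library. Incubation took 30 min at room temperature in Tris/NaCl/DTT/glycerol buffer and was followed by washing, 0.1% formaldehyde crosslinking, proximity ligation (BsaI/T4 ligase, 1 h, 37 °C), PCR amplification and sequencing on an Illumina NextSeq500. Binding signal is the ratio of a hexamer's read frequency for a factor to its frequency for the tag-only sample.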
# ETV5 = ETV5 (Homo sapiens, UniProt P41161 1-510); conditions: protein: recombinant; tags: N-terminal GST; dsDNA, one strand shown
# Summary of the method: as §1
# HSF1 = HSF1 (Homo sapiens, UniProt Q00613 1-529); conditions: protein: recombinant; tags: N-terminal GST; chain copies: 3; dsDNA, one strand shown
# Summary of the method: as §1
# SPIC = biological target: T2, SPIC (Homo sapiens, UniProt Q8N5J4 1-248); conditions: protein: recombinant; tags: N-terminal GST; dsDNA, one strand shown
# T2 sequence: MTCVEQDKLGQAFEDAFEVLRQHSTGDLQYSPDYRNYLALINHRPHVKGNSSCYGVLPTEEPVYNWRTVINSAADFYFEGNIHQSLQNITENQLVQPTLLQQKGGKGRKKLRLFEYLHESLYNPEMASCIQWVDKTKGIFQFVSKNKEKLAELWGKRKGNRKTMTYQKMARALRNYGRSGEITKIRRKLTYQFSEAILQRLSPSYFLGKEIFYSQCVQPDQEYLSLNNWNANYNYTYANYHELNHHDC
# Summary of the method: as §1
# ELF4 = ELF4 (Homo sapiens, UniProt Q99607 1-663); conditions: protein: recombinant; tags: N-terminal GST; dsDNA, one strand shown
# Summary of the method: as §1
# ELK4 = biological target: T3, ELK4 (Homo sapiens, UniProt P28324-2 1-405); conditions: protein: recombinant; tags: N-terminal GST; dsDNA, one strand shown
# T3 sequence: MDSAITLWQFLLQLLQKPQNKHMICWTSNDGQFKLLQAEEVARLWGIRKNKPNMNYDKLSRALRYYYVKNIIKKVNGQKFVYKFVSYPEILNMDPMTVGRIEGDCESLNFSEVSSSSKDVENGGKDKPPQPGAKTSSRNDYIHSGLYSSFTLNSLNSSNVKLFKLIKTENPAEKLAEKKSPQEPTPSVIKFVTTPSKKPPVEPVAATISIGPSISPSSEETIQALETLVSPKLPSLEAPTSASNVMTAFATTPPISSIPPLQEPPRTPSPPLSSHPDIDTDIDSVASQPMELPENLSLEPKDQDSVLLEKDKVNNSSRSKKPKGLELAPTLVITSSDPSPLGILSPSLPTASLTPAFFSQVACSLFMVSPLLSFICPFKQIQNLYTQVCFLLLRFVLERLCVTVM
# Summary of the method: as §1
# ETV2 = biological target: T4, ETV2 (Homo sapiens, UniProt O00321 1-342); conditions: protein: recombinant; tags: N-terminal GST; dsDNA, one strand shown
# T4 sequence: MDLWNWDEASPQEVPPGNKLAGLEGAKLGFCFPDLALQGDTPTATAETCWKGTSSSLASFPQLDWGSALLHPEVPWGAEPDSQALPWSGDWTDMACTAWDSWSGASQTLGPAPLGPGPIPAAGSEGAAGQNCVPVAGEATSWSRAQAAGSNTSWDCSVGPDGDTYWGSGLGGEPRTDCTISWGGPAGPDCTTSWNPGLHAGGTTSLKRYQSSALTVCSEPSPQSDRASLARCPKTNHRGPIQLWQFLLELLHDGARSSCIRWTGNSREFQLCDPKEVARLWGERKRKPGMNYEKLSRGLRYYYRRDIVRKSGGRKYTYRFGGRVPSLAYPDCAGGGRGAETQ
# Summary of the method: as §1
# ELF3 = biological target: T5, ELF3 (Homo sapiens, UniProt P78545 1-371); conditions: protein: recombinant; tags: N-terminal GST; dsDNA, one strand shown
# T5 sequence: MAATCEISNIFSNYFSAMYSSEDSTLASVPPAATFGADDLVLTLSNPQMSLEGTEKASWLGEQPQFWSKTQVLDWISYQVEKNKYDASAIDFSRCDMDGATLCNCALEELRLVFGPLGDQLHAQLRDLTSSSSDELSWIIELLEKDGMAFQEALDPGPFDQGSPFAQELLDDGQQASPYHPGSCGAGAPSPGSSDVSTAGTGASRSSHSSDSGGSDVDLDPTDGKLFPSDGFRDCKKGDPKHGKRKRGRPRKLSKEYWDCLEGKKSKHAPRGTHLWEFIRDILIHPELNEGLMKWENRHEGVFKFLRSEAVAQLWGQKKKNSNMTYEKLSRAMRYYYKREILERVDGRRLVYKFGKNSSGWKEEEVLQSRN
# Summary of the method: as §1
# CRX = CRX (Homo sapiens, UniProt O43186 1-299); conditions: protein: recombinant; tags: N-terminal GST; dsDNA, one strand shown
# Summary of the method: as §1
# ETV1 = ETV1 (Homo sapiens, UniProt P50549 1-477); conditions: protein: recombinant; tags: N-terminal GST; dsDNA, one strand shown
# Summary of the method: as §1
# ERF = biological target: T6, ERF (Homo sapiens, UniProt P50548 1-548); conditions: protein: recombinant; tags: N-terminal GST; dsDNA, one strand shown
# T6 sequence: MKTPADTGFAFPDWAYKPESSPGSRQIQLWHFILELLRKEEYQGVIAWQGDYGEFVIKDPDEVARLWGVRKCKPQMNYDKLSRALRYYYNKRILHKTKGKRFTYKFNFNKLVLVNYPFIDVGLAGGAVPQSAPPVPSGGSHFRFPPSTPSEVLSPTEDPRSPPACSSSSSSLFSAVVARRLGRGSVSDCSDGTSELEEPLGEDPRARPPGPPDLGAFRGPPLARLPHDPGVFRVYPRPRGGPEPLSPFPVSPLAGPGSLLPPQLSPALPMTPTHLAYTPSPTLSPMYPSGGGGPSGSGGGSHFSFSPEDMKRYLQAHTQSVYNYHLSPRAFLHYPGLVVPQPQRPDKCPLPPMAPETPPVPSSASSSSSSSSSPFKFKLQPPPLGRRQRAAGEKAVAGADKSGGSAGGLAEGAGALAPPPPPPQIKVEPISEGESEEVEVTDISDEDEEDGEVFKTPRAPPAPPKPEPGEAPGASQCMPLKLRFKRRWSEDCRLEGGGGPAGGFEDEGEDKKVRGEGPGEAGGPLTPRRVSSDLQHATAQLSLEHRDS
# Summary of the method: as §1
# ETV3L = biological target: T7, ETV3L (Homo sapiens, UniProt Q6ZN32 1-361); conditions: protein: recombinant; tags: N-terminal GST; dsDNA, one strand shown
# T7 sequence: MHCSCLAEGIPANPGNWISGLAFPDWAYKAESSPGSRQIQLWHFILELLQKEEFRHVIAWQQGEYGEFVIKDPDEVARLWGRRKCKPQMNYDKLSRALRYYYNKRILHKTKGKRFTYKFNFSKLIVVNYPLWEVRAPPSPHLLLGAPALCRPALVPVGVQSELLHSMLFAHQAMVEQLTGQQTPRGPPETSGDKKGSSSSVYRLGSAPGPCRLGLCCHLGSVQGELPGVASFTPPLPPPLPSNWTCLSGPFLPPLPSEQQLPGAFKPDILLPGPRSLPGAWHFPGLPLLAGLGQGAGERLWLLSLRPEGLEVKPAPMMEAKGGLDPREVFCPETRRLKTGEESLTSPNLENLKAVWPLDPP
# Summary of the method: as §1
# ETS2 = biological target: T8, ETS2 (Homo sapiens, UniProt P15036 1-469); conditions: protein: recombinant; tags: N-terminal GST; dsDNA, one strand shown
# T8 sequence: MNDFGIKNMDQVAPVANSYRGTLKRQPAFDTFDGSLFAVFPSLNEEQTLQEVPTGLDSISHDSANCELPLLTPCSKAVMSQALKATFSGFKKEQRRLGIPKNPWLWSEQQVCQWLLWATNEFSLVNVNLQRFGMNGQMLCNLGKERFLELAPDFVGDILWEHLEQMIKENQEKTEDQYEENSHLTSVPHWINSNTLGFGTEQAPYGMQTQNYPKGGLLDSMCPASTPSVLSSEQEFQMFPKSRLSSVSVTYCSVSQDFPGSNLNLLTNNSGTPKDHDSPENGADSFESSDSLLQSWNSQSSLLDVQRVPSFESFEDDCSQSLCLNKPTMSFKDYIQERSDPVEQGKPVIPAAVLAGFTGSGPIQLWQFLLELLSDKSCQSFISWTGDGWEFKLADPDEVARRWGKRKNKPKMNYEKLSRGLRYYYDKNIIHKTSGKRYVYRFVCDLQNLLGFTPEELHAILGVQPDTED
# Summary of the method: as §1
# SPDEF = biological target: T9, SPDEF (Homo sapiens, UniProt O95238 1-335); conditions: protein: recombinant; tags: N-terminal GST; dsDNA, one strand shown
# T9 sequence: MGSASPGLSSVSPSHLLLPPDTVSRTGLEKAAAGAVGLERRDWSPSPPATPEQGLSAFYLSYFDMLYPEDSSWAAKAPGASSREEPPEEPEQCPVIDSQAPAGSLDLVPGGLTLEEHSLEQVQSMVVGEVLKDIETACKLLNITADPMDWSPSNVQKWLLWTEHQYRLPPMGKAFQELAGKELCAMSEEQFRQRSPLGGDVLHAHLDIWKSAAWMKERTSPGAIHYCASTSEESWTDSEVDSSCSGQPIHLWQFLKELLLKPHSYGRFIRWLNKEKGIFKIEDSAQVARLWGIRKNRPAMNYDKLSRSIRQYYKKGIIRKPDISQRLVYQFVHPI
# Summary of the method: as §1
# ETV7 = biological target: T10, ETV7 (Homo sapiens, UniProt Q9Y603 1-341); conditions: protein: recombinant; tags: N-terminal GST; dsDNA, one strand shown
# T10 sequence: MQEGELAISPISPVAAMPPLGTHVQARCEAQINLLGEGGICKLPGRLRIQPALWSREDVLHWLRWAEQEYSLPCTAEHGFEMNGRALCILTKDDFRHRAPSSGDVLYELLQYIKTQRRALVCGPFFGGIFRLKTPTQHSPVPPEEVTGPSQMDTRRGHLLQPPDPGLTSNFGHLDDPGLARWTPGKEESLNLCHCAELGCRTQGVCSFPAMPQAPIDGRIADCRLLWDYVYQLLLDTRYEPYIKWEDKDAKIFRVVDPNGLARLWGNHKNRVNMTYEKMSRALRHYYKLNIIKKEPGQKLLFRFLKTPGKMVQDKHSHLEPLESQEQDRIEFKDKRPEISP
# Summary of the method: as §1
# ELF5 = biological target: T11, ELF5 (Homo sapiens, UniProt Q9UKW6-2 1-255); conditions: protein: recombinant; tags: N-terminal GST; dsDNA, one strand shown
# T11 sequence: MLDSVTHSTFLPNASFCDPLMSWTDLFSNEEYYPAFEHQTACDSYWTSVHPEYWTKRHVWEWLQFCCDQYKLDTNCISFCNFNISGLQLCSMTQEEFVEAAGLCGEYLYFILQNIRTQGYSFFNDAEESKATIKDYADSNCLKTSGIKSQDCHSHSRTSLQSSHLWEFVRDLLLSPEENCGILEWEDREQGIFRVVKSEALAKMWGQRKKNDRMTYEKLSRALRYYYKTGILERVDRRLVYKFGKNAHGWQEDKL
# Summary of the method: as §1
# ETV3 = biological target: T12, ETV3 (Homo sapiens, UniProt P41162-2 1-143); conditions: protein: recombinant; tags: N-terminal GST; dsDNA, one strand shown
# T12 sequence: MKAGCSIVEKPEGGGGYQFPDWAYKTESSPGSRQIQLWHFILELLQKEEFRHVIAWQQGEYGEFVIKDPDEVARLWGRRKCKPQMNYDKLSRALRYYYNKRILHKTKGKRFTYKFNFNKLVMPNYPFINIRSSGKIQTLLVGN
# Summary of the method: as §1
# ETV6 = ETV6 (Homo sapiens, UniProt P41212 1-452); conditions: protein: recombinant; tags: N-terminal GST; dsDNA, one strand shown
# Summary of the method: as §1
# Sequence of HSF1 (Q00613 whole entry): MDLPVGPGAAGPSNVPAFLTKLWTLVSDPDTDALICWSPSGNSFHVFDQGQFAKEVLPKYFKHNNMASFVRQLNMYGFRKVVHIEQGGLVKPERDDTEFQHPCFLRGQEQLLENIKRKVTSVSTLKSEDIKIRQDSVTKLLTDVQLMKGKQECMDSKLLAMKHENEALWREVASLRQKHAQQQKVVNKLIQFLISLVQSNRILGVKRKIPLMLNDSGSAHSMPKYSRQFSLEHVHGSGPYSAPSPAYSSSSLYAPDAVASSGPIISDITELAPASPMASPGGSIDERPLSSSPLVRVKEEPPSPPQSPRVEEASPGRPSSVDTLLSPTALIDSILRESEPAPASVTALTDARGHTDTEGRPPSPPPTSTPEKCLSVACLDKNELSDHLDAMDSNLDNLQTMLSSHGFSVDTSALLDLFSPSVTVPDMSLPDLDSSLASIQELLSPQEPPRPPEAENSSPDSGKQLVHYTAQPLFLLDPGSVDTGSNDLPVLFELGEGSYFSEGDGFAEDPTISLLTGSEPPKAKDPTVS
# Sequence of ETV5 (P41161 whole entry): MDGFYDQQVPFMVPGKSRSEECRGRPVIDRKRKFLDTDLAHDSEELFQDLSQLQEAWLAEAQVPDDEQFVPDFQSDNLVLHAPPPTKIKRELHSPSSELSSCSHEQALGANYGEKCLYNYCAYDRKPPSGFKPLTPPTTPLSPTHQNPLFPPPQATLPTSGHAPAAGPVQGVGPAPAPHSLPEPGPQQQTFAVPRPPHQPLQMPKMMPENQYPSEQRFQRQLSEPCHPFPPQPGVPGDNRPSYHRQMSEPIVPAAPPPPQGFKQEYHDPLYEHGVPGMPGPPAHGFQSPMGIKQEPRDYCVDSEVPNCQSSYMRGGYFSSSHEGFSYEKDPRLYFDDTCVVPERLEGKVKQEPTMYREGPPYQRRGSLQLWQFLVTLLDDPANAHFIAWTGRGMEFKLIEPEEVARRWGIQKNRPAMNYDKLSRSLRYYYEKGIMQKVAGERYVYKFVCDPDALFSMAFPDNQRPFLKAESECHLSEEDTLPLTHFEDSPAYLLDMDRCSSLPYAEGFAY
# Sequence of ETV6 (P41212 whole entry): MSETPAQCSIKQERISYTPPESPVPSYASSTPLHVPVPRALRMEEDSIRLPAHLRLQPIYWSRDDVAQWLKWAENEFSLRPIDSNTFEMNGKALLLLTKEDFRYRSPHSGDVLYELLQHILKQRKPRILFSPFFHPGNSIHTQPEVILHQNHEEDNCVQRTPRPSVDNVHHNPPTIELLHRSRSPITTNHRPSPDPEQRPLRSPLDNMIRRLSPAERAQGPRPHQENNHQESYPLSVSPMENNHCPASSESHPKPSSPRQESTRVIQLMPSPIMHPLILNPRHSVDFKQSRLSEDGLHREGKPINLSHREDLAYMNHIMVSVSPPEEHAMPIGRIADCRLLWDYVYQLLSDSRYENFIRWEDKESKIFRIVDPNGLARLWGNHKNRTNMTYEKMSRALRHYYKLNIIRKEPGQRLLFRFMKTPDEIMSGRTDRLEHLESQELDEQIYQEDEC
# Sequence of CRX (O43186 whole entry): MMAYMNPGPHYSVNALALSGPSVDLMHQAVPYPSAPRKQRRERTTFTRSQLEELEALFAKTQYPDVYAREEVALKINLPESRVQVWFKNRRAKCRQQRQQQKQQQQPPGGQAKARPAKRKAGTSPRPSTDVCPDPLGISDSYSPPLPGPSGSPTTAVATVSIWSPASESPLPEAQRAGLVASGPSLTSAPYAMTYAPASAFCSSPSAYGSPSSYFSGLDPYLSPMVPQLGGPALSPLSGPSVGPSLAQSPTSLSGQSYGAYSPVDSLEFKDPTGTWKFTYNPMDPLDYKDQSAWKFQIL
# Sequence of ELF4 (Q99607 whole entry): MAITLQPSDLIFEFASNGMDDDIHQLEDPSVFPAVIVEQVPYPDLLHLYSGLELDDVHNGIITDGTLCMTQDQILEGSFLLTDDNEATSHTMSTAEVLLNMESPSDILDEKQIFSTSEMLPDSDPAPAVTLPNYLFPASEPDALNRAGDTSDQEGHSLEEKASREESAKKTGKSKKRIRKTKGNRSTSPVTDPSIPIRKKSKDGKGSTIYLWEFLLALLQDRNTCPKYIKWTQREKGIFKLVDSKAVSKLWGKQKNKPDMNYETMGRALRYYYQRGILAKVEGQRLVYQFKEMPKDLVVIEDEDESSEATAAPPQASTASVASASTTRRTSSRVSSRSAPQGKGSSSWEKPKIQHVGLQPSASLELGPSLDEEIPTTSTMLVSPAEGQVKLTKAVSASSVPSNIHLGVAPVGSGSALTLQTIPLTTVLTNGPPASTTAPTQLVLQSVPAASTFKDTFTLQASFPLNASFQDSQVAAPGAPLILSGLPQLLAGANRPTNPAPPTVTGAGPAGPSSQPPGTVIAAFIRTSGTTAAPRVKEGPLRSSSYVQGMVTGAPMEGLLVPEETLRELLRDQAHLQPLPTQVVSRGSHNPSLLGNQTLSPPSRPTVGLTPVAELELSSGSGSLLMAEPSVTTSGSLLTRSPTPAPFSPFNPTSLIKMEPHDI
# Sequence of ETV1 (P50549 whole entry): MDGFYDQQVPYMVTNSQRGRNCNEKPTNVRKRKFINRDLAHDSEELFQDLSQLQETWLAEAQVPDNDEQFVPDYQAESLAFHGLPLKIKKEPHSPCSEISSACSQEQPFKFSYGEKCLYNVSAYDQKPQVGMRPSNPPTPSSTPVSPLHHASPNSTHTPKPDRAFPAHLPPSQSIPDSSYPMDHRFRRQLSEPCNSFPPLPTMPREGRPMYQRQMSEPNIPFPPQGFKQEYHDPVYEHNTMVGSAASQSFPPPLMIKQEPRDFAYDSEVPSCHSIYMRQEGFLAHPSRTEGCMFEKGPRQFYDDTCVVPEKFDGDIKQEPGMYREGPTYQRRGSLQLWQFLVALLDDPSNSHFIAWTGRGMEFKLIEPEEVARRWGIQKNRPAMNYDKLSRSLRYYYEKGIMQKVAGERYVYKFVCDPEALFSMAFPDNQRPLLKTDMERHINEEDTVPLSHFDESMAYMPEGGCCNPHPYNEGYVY
sequence,measurement,setting,value
TACCAT,binding signal,FEV,"1.14 fold enrichment (6-mer frequency, TF over GST control)"
same,binding signal,ETV5,"1.13 fold enrichment (6-mer frequency, TF over GST control)"
same,binding signal,HSF1,"1.14 fold enrichment (6-mer frequency, TF over GST control)"
same,binding signal,SPIC,"1.11 fold enrichment (6-mer frequency, TF over GST control)"
same,binding signal,ELF4,"1.22 fold enrichment (6-mer frequency, TF over GST control)"
same,binding signal,ELK4,"1.27 fold enrichment (6-mer frequency, TF over GST control)"
same,binding signal,ETV2,"1.15 fold enrichment (6-mer frequency, TF over GST control)"
same,binding signal,ELF3,"1.16 fold enrichment (6-mer frequency, TF over GST control)"
same,binding signal,CRX,"1.23 fold enrichment (6-mer frequency, TF over GST control)"
same,binding signal,ETV1,"1.2 fold enrichment (6-mer frequency, TF over GST control)"
same,binding signal,ERF,"1.22 fold enrichment (6-mer frequency, TF over GST control)"
same,binding signal,ETV3L,"1.25 fold enrichment (6-mer frequency, TF over GST control)"
same,binding signal,ETS2,"1.22 fold enrichment (6-mer frequency, TF over GST control)"
same,binding signal,SPDEF,"1.16 fold enrichment (6-mer frequency, TF over GST control)"
same,binding signal,ETV7,"1.16 fold enrichment (6-mer frequency, TF over GST control)"
same,binding signal,ELF5,"1.14 fold enrichment (6-mer frequency, TF over GST control)"
same,binding signal,ETV3,"1.17 fold enrichment (6-mer frequency, TF over GST control)"
same,binding signal,ETV6,"1.17 fold enrichment (6-mer frequency, TF over GST control)"
